Experimental findings from PubChem BioAssay AID847 (SRMLSC, 2007) are described below.

The campaign covered roughly 41,000 compounds. About 190 (0.46%) were called active. What follows is part of a selection rich in actives, with near analogues and random picks from the rest. Unmarked numbers belong to inactive results.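 The calls were made as follows: active = viability at or below the median of all test compounds minus 3 SD, in both replicates if run twice (cut at about 45% in these data); inconclusive = duplicate replicates that disagree with each other; inactive = viability above that cutoff in every replicate.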

The test can be described thus: viability loss of SK-BR-3 cells – cell-based, human, 24 h, primary screen (AID 847).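 Also: 100% = median untreated cell wells and 0% = median positive control drug.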 The settings on record: SK-BR-3 viability, CellTiter-Glo ATP luminescence, at 10 µM, hits give low values.
On to `CCc1ccc(-c2nnn(Cc3nn[nH]n3)n2)cc1`, for which the viability was 112%.

With `O=C1Nc2ccccc2C12Nc1ccccc1S2` (stereo not drawn), the viability is 75.9%.

On to `COc1ccc2[nH]c3ccc(OC)cc3c2c1`, for which the viability is 89.2%.

In the case of `Cc1cc(NC(=O)CCC2COc3ccccc3O2)no1` (stereo not drawn), the viability was 94.5%.

`Cc1ccc(N(CC(O)CN2CCCC2)S(=O)(=O)c2ccccc2)cc1` (stereo not drawn): the viability was 84.9%.

`CC(=O)CCS(=O)(=O)c1ccc(C)c(C)c1`: the viability was 73.8%.

For the compound `CC(=O)CSc1nnc(CSc2ncccn2)n1C1CCCCC1`, the viability is 77.2%.

For the compound `Cc1cc(N2CCN(Cc3ccc4c(c3)OCO4)CC2)n2ncnc2n1`, the viability was 88.1%.

With `CCC(=O)Nc1cccc(NC(=O)CSc2nnnn2C2CCCC2)c1`, the viability is 69%.

In the case of `COC(=O)c1cn(CC(=O)NCc2cccs2)c2ccccc12`, the viability is 108%.

Regarding `CCOc1ccccc1NC(=O)CCc1ccc(C)o1`, the viability is 103%.

Consider `Cc1cccc(OCc2nnc(SCC(=O)N3CCN(C(=O)c4ccco4)CC3)n2C)c1C`, for which the viability is 112%.

In the case of `CCOC(=O)c1nc(N)sc1C(=O)OCC`, the viability is 82.9%.

Take `CC(C)NS(=O)(=O)c1ccc(OCC(=O)Nc2ccc3c(c2)OCCO3)cc1`: the viability is 86.3%.

Turning to `c1ccc(-c2[nH]ncc2-c2nc3ccccc3[nH]2)cc1`, the viability was 42.9% (active).

In the case of `Cc1cnc(NC(=O)CSc2nnc(-c3ccc(Cl)cc3Cl)n2N)s1`, the viability was 88.8%.

As for `C[C@H](NC(=O)OC(C)(C)C)c1nnc(SCC(=O)Nc2ccc(Br)cc2)o1`, the viability is 91.1%.

Regarding `O.O.O.O=S(=O)([O-])OC[C@H]1O[C@@H](O[C@]2(COS(=O)(=O)[O-])O[C@H](OS(=O)(=O)[O-])[C@@H](OS(=O)(=O)[O-])[C@@H]2OS(=O)(=O)[O-])[C@H](OS(=O)(=O)[O-])[C@@H](OS(=O)(=O)[O-])[C@@H]1OS(=O)(=O)[O-].[Al]`, the viability was 89.7%.

Turning to `C=CCNc1nnc(C)c2ccccc12`, the viability is 94.2%.

On to `COC(=O)Nc1c(C)n(C)n(-c2ccccc2)c1=O`, for which the viability is 104%.

As for `CN(C)c1ccc(CNC23CN4CN(CN(C4)C2)C3)cc1`, the viability is 99%.

For `CCOC(=O)Cc1csc(NC(=O)CSc2nc(C)cc(=O)[nH]2)n1`, the viability was 43.4% (active).

Take `Cc1cc(C)cc(NC(=O)N2CCC(NC(=O)c3ccc(F)cc3)CC2)c1`: the viability was 103%.

In the case of `COc1ccc(C2CC(c3ccc(C)cc3)Nc3nc(N)nn32)cc1` (stereo not drawn), the viability is 102%.

For the compound `CC1Cc2ccccc2N1C(=O)CSc1nnc(-c2ccc(S(=O)(=O)N3CCCCC3)cc2)o1` (stereo not drawn), the viability was 96%.

As for `O=C(NCc1cccs1)C1CCN(S(=O)(=O)c2ccc3c(c2)OCCO3)CC1`, the viability is 95.3%.

As for `Cc1cc(C(F)(F)F)c(C#N)c(SCC(=O)NC2CC2)n1`, the viability is 109%.

Turning to `CCCCOc1ccc(NC(=O)CSCC(=O)OCC)cc1`, the viability was 97.7%.

As for `Cc1ccc(C(=O)NCCNS(=O)(=O)c2ccccc2)cc1`, the viability was 104%.

In the case of `CCN1C(=O)CS/C1=N\c1nccs1`, the viability was 96%.

Consider `O=C(Cn1c(=O)sc2ccccc21)Nc1ccc2c(c1)OCCO2`, for which the viability was 78.4%.

On to `CCOC(=O)Cc1csc(NC(=O)Nc2ccccc2)n1`, for which the viability is 111%.

In the case of `CC1(C)NC(=O)N(CCOc2cccc(Oc3ccccc3)c2)C1=O`, the viability is 94.6%.

Turning to `O=C(Nc1c(C(=O)N2CCCCC2)cnn1-c1ccccc1)c1ccco1`, the viability was 81.5%.

As for `COCCCNC(=O)c1c(F)c(F)c(F)c(F)c1F`, the viability is 79.3%.

With `COc1ccc(CSc2nc(N3CCOCC3)c3c(c2C#N)CC(C)(C)OC3)cc1`, the viability was 76.6%.

As to `Fc1ccc(OCc2nn3c(Cn4nnc5ccccc54)nnc3s2)cc1`, the viability was 59.8%.

On to `O=C(Nc1ccon1)c1sc2ccccc2c1Cl`, for which the viability was 122%.

In the case of `COCCNC(=O)c1ccccc1-c1nc(-c2ccccc2Cl)no1`, the viability is 94.6%.

In the case of `Cc1ccc2nc(NC3=NCN(CCc4ccccc4)CN3)nc(C)c2c1`, the viability was 95.4%.

Turning to `Cc1cc(Br)ccc1NC(=O)C1CCCO1` (stereo not drawn), the viability was 75.5%.

For the compound `O=C(CSc1nnc(Cc2ccccc2)n1-c1ccccc1)N1CCOCC1`, the viability is 87.4%.

Take `O=C(O)c1ccc(F)c(S(=O)(=O)Nc2ccccc2)c1`: the viability is 99.6%.

In the case of `CCOC(=O)c1c(C)n(C)c2ccc(OC)c(NC(=O)CN3CCC4(CC3)OCCO4)c12`, the viability was 88.1%.

`C=CCNC(=O)c1ccc(C)c(Br)c1`: the viability is 74.5%.

In the case of `O=C(CSc1ncccn1)NCCc1ccccc1`, the viability was 89.6%.

Turning to `CC(C)C(c1nnnn1CCc1ccccc1)N1CCN(C(=O)c2ccco2)CC1` (stereo not drawn), the viability is 102%.

Take `CCOC(=O)N1CCN(C(=O)CN(c2ccc(C)c(C)c2)S(=O)(=O)c2ccccc2)CC1`: the viability was 124%.

For the compound `Cc1nc(N2CCCC2C(=O)O)c2oc3ccccc3c2n1` (stereo not drawn), the viability is 101%.

As to `O=C(NCC1CCCO1)C(C(=O)c1ccccc1)n1cc(Cl)ccc1=O` (stereo not drawn), the viability was 87.7%.

For the compound `Cc1cccc(N2CC(C)Cn3c2nc2c3c(=O)n(CC(=O)OCc3ccccc3)c(=O)n2C)c1` (stereo not drawn), the viability was 72.3%.

For the compound `O=C(OC(C(=O)NC1CCCC1)c1ccc(F)cc1)c1ccno1` (stereo not drawn), the viability is 107%.

As for `CC(c1ccccc1)n1c(NCCCn2ccnc2)nc2c1c(=O)[nH]c(=O)n2C` (stereo not drawn), the viability was 62.8%.

On to `CCCN1C(=O)C(NC(C)=O)c2cc(OC)ccc21` (stereo not drawn), for which the viability is 88.1%.

As to `FC(F)(F)c1cccc(Nc2ncnc3ccccc23)c1`, the viability is 90.1%.

On to `Cc1nc(NCCN)c(C#N)c2c1COC(C)(C)C2`, for which the viability was 85.4%.

Regarding `CC(C(=O)O)N1C(=O)c2cccc3cccc1c23` (stereo not drawn), the viability is 91.2%.

On to `COC(=O)c1ccccc1NC(=O)CSc1ccccn1`, for which the viability was 81.2%.

For `COC(=O)COc1ccc2oc(=O)cc(C)c2c1`, the viability is 87%.

Consider `c1ccc(-n2ncc3c(N4CCCC4)ncnc32)cc1`, for which the viability is 86.5%.

As for `Cc1cc(O)ccc1-c1cnc2ccccc2n1`, the viability was 92.4%.

Regarding `CCOC(=O)c1sc(NC(=O)c2cc(S(=O)(=O)N3CCOCC3)ccc2C)nc1C`, the viability was 88.3%.

As to `COc1cc(C(=O)Nc2nccs2)cc(OC)c1OC`, the viability was 98.8%.

With `Cn1c(SCC(=O)Nc2cccc(NC(=O)c3cccs3)c2)nnc1-c1ccncc1`, the viability was 91.4%.

For the compound `CCOc1ccccc1N(CC(=O)Nc1ccccc1C(=O)OC)S(C)(=O)=O`, the viability was 114%.

For the compound `NC(=O)C1CCN(C2OC(=O)c3ccccc32)CC1` (stereo not drawn), the viability is 93.2%.

Turning to `COC(=O)[C@H](CCSC)NC(=O)Nc1ccc(OC)cc1`, the viability is 86.4%.

In the case of `O=C1CCCc2c1[nH]c1ccc(Br)cc21`, the viability was 94.5%.

With `O=C(NC1CCCC1)c1ccc(Br)s1`, the viability is 90.4%.

With `Cc1ccc(S(=O)(=O)N2CCC(C(=O)N[C@@H](C)C(=O)NCCc3ccccc3)CC2)cc1`, the viability is 100%.

Regarding `O=C(NC(c1ccccc1)c1ccccc1)N1CCN(CCO)CC1`, the viability is 93%.

`Cc1ccc(C)c(NC(=O)C2CCCN2C(=O)OC(C)(C)C)c1` (stereo not drawn): the viability is 102%.

Turning to `O=c1[nH]c(-c2ccccc2)c(-c2ccccc2)[nH]1`, the viability was 96.3%.

`Cc1nc2nc3c(cn2n1)C(=O)CC(c1ccccc1)C3` (stereo not drawn): the viability was 109%.

For `CCOC(=O)Cn1c(SC)nc2sc3c(c2c1=O)CC(C)(C)OC3`, the viability was 93.7%.

`O=S(=O)(c1ccccc1)N(CC(O)CN1CCCCC1)c1ccccc1` (stereo not drawn): the viability was 93%.

Take `N=c1c2c3c(sc2ncn1N)CCCCC3`: the viability is 86%.

In the case of `c1ccc2c(NCC3CCCO3)nc(-c3ccncc3)nc2c1` (stereo not drawn), the viability was 101%.

`COc1ccc(OC)c(NC(=O)CSc2nc(N)c(-c3ccccc3)c(=O)[nH]2)c1`: the viability is 98.9%.

As for `CCCOC(=O)C1=C(C)NC2=C(C(=O)C(C(=O)OC)C(C)C2)C1c1ccc(N(C)C)cc1` (stereo not drawn), the viability was 89%.

Regarding `Cc1nc2cc(-c3ccc(F)cc3)nn2c(N2CCOCC2)c1C`, the viability is 89.5%.

With `O=C(Nc1nn(Cc2ccccc2F)cc1Br)c1cccs1`, the viability was 98.6%.

For the compound `CC(=O)c1cc(-c2ccccc2)[nH]c1N1CCCC1`, the viability was 89.9%.

For the compound `O=C(Nc1nc2cc3c(cc2s1)OCCO3)c1cccc(S(=O)(=O)N2CCOCC2)c1`, the viability is 79.5%.

As for `Clc1ccc(CSc2nnc([C@@H]3CCCN3)o2)cc1`, the viability is 80.8%.

`Cc1cc(=O)[nH]c(SCC(N)=O)c1C#N`: the viability is 121%.

For `O=C1CCC(=O)N1CCOP1(=O)COc2ccccc2OC1`, the viability was 98.7%.

`COc1cccc(-c2nc(S(=O)(=O)c3ccccc3)c(N3CCOCC3)o2)c1`: the viability was 83.1%.

For the compound `CN1CCN(C(=O)C2C3C=CC(C3)C2C(=O)O)CC1` (stereo not drawn), the viability is 109%.

Turning to `CC(=O)N1CCC(C(=O)Nc2nc(-c3ccccc3)ns2)CC1`, the viability is 96.3%.

`CC(C)OCCCNc1nc2c(c(=O)n(Cc3ccccc3F)c(=O)n2C)n1C`: the viability was 68.2%.

For the compound `CSc1nc(O)c(Cc2ccccc2)c(=O)[nH]1`, the viability is 88.2%.

With `CN(C)Cc1c(C#N)c2ccccc2n1C`, the viability was 99.7%.

With `Cc1sc2c(c1C)c(=O)n(-c1ccccc1)c1nncn21`, the viability was 90.1%.

`CCCc1nnc(NC(=O)c2cc(OC)cc(OC)c2)s1`: the viability was 81.5%.

As for `O=C(Oc1ccccc1)c1ccc2nccnc2c1`, the viability was 80.4%.

Turning to `CC(C)C(NC(=O)c1cccc(S(=O)(=O)N2CCOCC2)c1)C(=O)NCCc1ccccn1` (stereo not drawn), the viability is 84.8%.

For the compound `O=C(Cc1cccs1)N1CCCC(c2nc(-c3ccc(S(=O)(=O)N4CCCC4)cc3)no2)C1` (stereo not drawn), the viability was 72.5%.

Consider `O=C(CCCC(=O)N(CC(=O)NC1CCCC1)Cc1ccccc1Cl)Nc1ccccn1`, for which the viability was 73.7%.

Regarding `CC(=O)Oc1cccc(N2C(=O)C3CC=C(Cl)CC3C2=O)c1` (stereo not drawn), the viability was 73.3%.

Turning to `O=C(Nc1ccc2c(c1)nc1n2CCCCC1)c1cc(S(=O)(=O)N2CCOCC2)ccc1Cl`, the viability is 69%.

For the compound `COc1ccc(C(=O)Cn2nnc(-c3ccc(N4CCOCC4)cc3)n2)cc1OC`, the viability is 88.3%.

For `C=CCSC1=C(C#N)C(c2cc(Br)c(O)c(OC)c2)CC(=O)N1` (stereo not drawn), the viability was 86.3%.
